Screening results: PubChem BioAssay, Broad Institute
A selection: hits, their analogues and other compounds. The true share with any hit is near 4.8%.
HIF activator – HIF pathway transcriptional activation; U2OS HRE-luciferase reporter, luminescence; normalized: DMSO 0%, desferrioxamine 100%; activation, % at 7.5 µM (by protocol); hit rate 0.32% among 300,000;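 active means mean activation of at least 10% of the iron chelator positive control signal, with at least half of replicates also reaching 10%; inconclusive means mean and replicate majority disagree about reaching 10%; inactive means mean and most replicates under 10%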
SUMO Mot1 rescue – SUMOylation pathway inhibition by Mot1-301 growth rescue; S. cerevisiae Mot1-301 growth rescue, ATP luminescence, 38.5C; percent above DMSO median, 100 means doubled; growth rescue, % at 18.8 µM; hit rate 1% among 320,000; AID 2716;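 active means every valid replicate shows activation above 250% relative to neutral control wells; inactive means the rest, any valid replicate at or below 250%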
ALR H2O2 inh – inhibitors of human sulfhydryl oxidase ALR. P55789. purified ALR, DTT oxidation, H2O2 HRP-luminol luminescence. inhibition, % (test concentration not listed). hit rate 3.8% among 290,000;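 active means mean replicate inhibition above about 79%, with every replicate also reaching it, limit read from the data; inconclusive means only one of the two criteria met; inactive means mean below limit and not every replicate reaching it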
Target sequence (P55789 whole entry, looked up): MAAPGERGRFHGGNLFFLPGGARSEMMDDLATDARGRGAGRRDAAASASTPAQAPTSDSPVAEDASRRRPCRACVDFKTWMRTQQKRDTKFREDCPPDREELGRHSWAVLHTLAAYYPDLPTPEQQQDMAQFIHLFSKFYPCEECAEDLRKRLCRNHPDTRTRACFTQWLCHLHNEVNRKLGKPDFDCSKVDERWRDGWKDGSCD
AI-2 QS mod – Vibrio harveyi AI-2 quorum sensing modulation. Vibrio harveyi JMH597 AI-2 luminescence/OD600 ratio, 9 h; active compounds read low; strain lacks LuxN and CqsS sensors; 0 = neutral-control median. hit rate 0.4% among 300,000. activity change, % at 7.5 µM. AID 2094; in the data active means activity change below about -75%, passing the limit was not always enough; inconclusive means no clear call, values can overlap the other calls;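 further: luminescence divided by OD600 gain over 9 h not by final OD600 alone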
Each line names hits and unclear results; the compound was inactive in the other large screens.

COc1cc(/C=C/C(=O)O)cc(S(=O)(=O)NNC(=O)c2ccc3c(c2)OCO3)c1OC	ALR H2O2 inh 90 (no result: HIF activator, AI-2 QS mod)
CC(Oc1ccc2c3c(c(=O)oc2c1)CCC3)C(=O)NCCCn1ccnc1 (stereo unspecified)	none
O=C1CCCC(O)=C1C=Nc1ccc(O)cc1	ALR H2O2 inh 99
COc1ccc(C2Nc3ccccc3NC3=C2C(=O)CC(C)(C)C3)cc1 (stereo unspecified)	none
CCOc1ccc2c(c1)c1nnc(SCC3CCCO3)nc1n2C (stereo unspecified)	HIF activator 93.1 (no result: ALR H2O2 inh)
COc1ccc(NC(=O)CSc2nc(O)cc(=O)[nH]2)c(OC)c1	ALR H2O2 inh 99
O=C(Nc1nnc(C2CC2)o1)c1ccc(S(=O)(=O)N2CCCCC2)cc1	none
Cc1ccc(/C(N)=N/OC(=O)CCc2ccccc2)cc1	AI-2 QS mod -77
CC(NC(=O)COC(=O)CNS(=O)(=O)/C=C/c1ccccc1)c1ccccc1 (stereo unspecified)	none (no result: HIF activator, ALR H2O2 inh, AI-2 QS mod)
CC(C)Cc1ccc(C(=O)NCCOc2ccccc2)o1	none
Cc1ccc(SCC(=O)OCc2csc(CC(=O)Nc3ccccc3C)n2)cc1C	ALR H2O2 inh 99 (no result: HIF activator, AI-2 QS mod)
Cn1sc(NC(=O)c2ccc(Cl)cc2)nc1=O	ALR H2O2 inh 97.2
COC(=O)c1sc(N2C(=O)C(O)=C(C(=O)c3ccc(C)o3)C2c2ccc([N+](=O)[O-])cc2)nc1C (stereo unspecified)	none
Cc1oc(=O)c(NC(=O)c2cccc(Cl)c2)cc1C(=O)c1ccccc1	ALR H2O2 inh 97 (no result: SUMO Mot1 rescue)
CCOC(=O)CC1CCCCN1Cc1nc(-c2ccc(F)c(OC)c2)oc1C (stereo unspecified)	none
CCCc1cc(=O)oc2cc(OCC(=O)N3CCN(C(=O)C4COc5ccccc5O4)CC3)ccc12 (stereo unspecified)	none
O=C(NC1CCN(S(=O)(=O)c2ccccc2F)CC1)c1cccnc1	none (no result: ALR H2O2 inh)
COC(=O)/C(=N\Nc1ccc(Cl)cc1)Sc1nnc(-c2ccc(OC)cc2)n1C	ALR H2O2 inh 95
Cc1ccc(C)c(NC(=O)Cc2nc(CCl)cs2)c1	none
C=CCOc1ccc(/C=C2\SC(N)=NC2=O)cc1OC	HIF activator 12
CCOc1cc(CNc2ccc3[nH]c(=O)[nH]c3c2)ccc1OCC(=O)NC(C)(C)C	ALR H2O2 inh 91
O=C(COC(=O)c1cc[n+]([O-])cc1)Nc1ccc(SC(F)F)cc1	ALR H2O2 inh 95
CC1CCCN(C(=O)CCNS(=O)(=O)c2ccc3c(c2)c(=O)n(C)c(=O)n3C)C1 (stereo unspecified)	none
Cc1[nH]nc(Nc2ccc(O)cc2)c1[N+](=O)[O-]	ALR H2O2 inh 99.5
Cc1cc(C)c(C)c(S(=O)(=O)NCCCn2ccnc2)c1C	none
CCOc1ccccc1N(CC(=O)Nc1cccc2ccccc12)S(C)(=O)=O	none
COc1ccc(-c2cc(C(F)F)n3ncc(C(=O)n4ccnc4C)c3n2)cc1	ALR H2O2 inh 98.8
Nc1cc(-c2ccccc2)nn1S(=O)(=O)c1ccc(Br)cc1	ALR H2O2 inh 98.7
COc1cccc(N2CCN(c3nc(C)cc(C)c3C#N)CC2)c1	ALR H2O2 inh 86
Cc1ccc(-c2cc(C(F)F)n3ncc(C(=O)N4CCCc5ccccc54)c3n2)cc1	SUMO Mot1 rescue 382.8
Cc1ccc(CNS(=O)(=O)c2ccc(CN3C(=O)c4cccnc4C3=O)s2)o1	none (no result: HIF activator)
O=S(=O)(/C=C/c1ccccc1)NC1CCCCCCC1	SUMO Mot1 rescue 328
CCS(=O)(=O)c1ccc(N=Nc2ccc(O)c3ncccc23)c(OC)c1	none (no result: SUMO Mot1 rescue, ALR H2O2 inh)
COc1cc(/C=N/N=C/c2cc(OC)c(O)c(OC)c2)cc(OC)c1O	ALR H2O2 inh 98
CCC(=O)Nc1ccc2c(c1)nc1n2CCN(CCOC)C1	none
COc1ccc(C(=O)CSc2[nH]c(=O)cc(C(F)(F)F)c2C#N)cc1	ALR H2O2 inh 98
Cn1c(SCC(=O)Nc2ccc3[nH]c(=O)[nH]c3c2)nnc1-c1ccc(F)cc1	ALR H2O2 inh 99
Cc1ccc(C)c(OCC(=O)NNC(=O)CSC(=S)N2CCCC2)c1	SUMO Mot1 rescue 331.6
CCOc1ccc(C2C(C(=O)c3ccc(C)o3)=C(O)C(=O)N2c2nc(C)c(C(=O)OC)s2)cc1 (stereo unspecified)	ALR H2O2 inh 97.4
O=C(C[C@@H]1C/C=C\C[C@@H](Cc2ccc(F)cc2)C(=O)OCCNC1=O)N[C@H](CO)Cc1ccccc1	none (no result: HIF activator, AI-2 QS mod)
O=C(NC(=S)NNC(=O)c1ccco1)c1ccc(F)cc1	ALR H2O2 inh inconclusive
CCN(CC(=O)NC(C)(C)C)C(=O)COc1c(Cl)cc(Cl)c2ccc(C)nc12	AI-2 QS mod -80.8 (no result: ALR H2O2 inh)
COc1cc(C)c(CN2CCN(C(C)C(=O)NC(C)c3ccccc3)CC2)cc1OC (stereo unspecified)	none
Cc1ccc(NC(=O)CSc2nnc(Cc3csc(C)n3)o2)c(C)c1	none
COc1ccc(-c2cc(C(F)(F)F)c(C#N)c(SCC(=O)Nc3ccc(C)cc3)n2)cc1	none
COc1ccccc1OCC(=O)NNC(=S)NC(=O)c1ccco1	ALR H2O2 inh 89.2
Cc1onc(-c2ccccc2)c1C(=O)Nc1nnc(CC(C)(C)C)s1	none
Fc1ccc(N2CCN(Cc3cn[nH]c3-c3ccccc3)CC2)cc1	none
CCC(C)N(C(=O)c1csnn1)C(C(=O)NCc1ccc(F)cc1)c1ccccc1F (stereo unspecified)	none (no result: AI-2 QS mod)
CCOC(=O)/C(=N/Nc1ccccc1)N1CCCc2ccccc21	ALR H2O2 inh 94
COc1ccc(Nc2n[nH]c(C)c2[N+](=O)[O-])cc1	none
CC(C)CNC(=O)c1ccccc1NC(=O)c1ccc(CSc2ccccc2)cc1	none
Cc1ccc(CNC(=O)C(NS(=O)(=O)c2ccc3nc(C)sc3c2)C(C)C)cc1 (stereo unspecified)	ALR H2O2 inh 93.3 (no result: HIF activator)
CN(C)c1ccc(CNC(=O)CCS(=O)(=O)c2ccc3c(c2)oc(=O)n3C)cc1	HIF activator 33
CCc1nnc(NC(=O)CSc2nnc(Cc3ccccc3)o2)s1	none
Cc1nnc(SCC(=O)NC(C)(C)C)n1NCc1ccc(N(C)C)cc1	ALR H2O2 inh 81
O=C(CN1CCOCC1)N1c2ccccc2Sc2ccccc21	none
O=C(C[C@H]1C/C=C\C[C@H](NC(=O)OCC2c3ccccc3-c3ccccc32)C(=O)O[C@H](c2ccccc2)CNC1=O)N[C@H](CO)Cc1ccccc1	none (no result: HIF activator, AI-2 QS mod)
CC(=O)Nc1ccc(NC(=O)CSc2nnc(-c3cccnc3)o2)cc1	ALR H2O2 inh 98
NC(=O)C1CCCCc2c1[nH]c1ccc(Cl)cc21 (stereo unspecified)	ALR H2O2 inh 98
COc1ccc(S(=O)(=O)NCCSCc2ccccc2C)cc1Br	ALR H2O2 inh 97.9 (no result: SUMO Mot1 rescue)
COc1ccc(/C=C/C(=O)NC(=S)NNC(=O)c2ccco2)cc1	ALR H2O2 inh 85.6
N/C(=N\OC(=O)CCc1ccccc1)c1ccc(Br)cc1	none
Cc1ccc(Nc2c(-c3ccc(N4CCOCC4)cc3)nc3ncccn23)c(C)c1	none (no result: ALR H2O2 inh)
CCOC(=O)c1[nH]c2ccc(OC)cc2c1NC(=O)OC	none
COc1ccc(C(=O)/C=C/Nc2ccc(S(=O)(=O)Nc3onc(C)c3C)cc2)cc1	ALR H2O2 inh 97
O=S(=O)(/C=C/c1ccccc1)NC1CCCCCC1	none
NC(=O)c1cccnc1Oc1ccccc1	SUMO Mot1 rescue 350
CCCC(O)(c1ccc(Cl)cc1)C(CN1CCOCC1)c1ccccc1 (stereo unspecified)	none (no result: SUMO Mot1 rescue, ALR H2O2 inh)
COCc1cc(C)nc(OCC(=O)N/N=C/c2ccc(OC)c(O)c2)c1C#N	ALR H2O2 inh 99
COc1ccc(NC(=O)CSc2c3c(nc4cc(Cl)ccc24)CCCC3)cc1OC	ALR H2O2 inh 99
